CHT PAM: CHT positive allosteric modulators, primary screen, cell-based, membrane potential dye, choline EC20. High affinity choline transporter 1 (Homo sapiens), Q9GZV3. B-score at 10 µM. hit rate 0.49% among 310,000. AID 488977, 2010. CHT-expressing cells; stronger effect = higher value; LV-AA mutant CHT in HEK293 cells;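 active = initial fluorescence not abnormally high and integrated response B-score, plate-corrected, over 3 SD above library mean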
TMEM16A inh: TMEM16A chloride channel inhibitors, primary screen, cell-based, HTS; Anoctamin-1 (Mus musculus), Q8BHY3; HEK293 TMEM16A/YFP iodide influx fluorescence, ionomycin; normalized B-score (activity score, 25-100; higher = stronger inhibition) at 10 µM; hit rate 1.2% among 310,000; AID 588511, 2011;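 active = ratio plate-corrected score three or more library SD toward inhibition, starting fluorescence score within five deviations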;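 also: score derived from kinetic fluorescence span divided by baseline fluorescence per well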
PKA-R2B act: activators of PKA-R2B holoenzyme, primary screen, biochemical, fluorescence polarization, Cy5-IP20, human. cAMP-dependent protein kinase catalytic subunit beta (Homo sapiens) + cAMP-dependent …. PKA-R2B holoenzyme dissociation; R2B truncated from residue 108, S112A mutant; 0% DMSO only, 100% 113 µM cGMP. activation, % at 11.4 µM. hit rate 0.079% among 340,000;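 active = activation above a cutoff set at the mean over all compounds plus 3 SD, cut at about 18% in these data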;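 also: higher means more holoenzyme dissociation and a rise in polarization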
CHT block: inhibitors of human choline transporter CHT. hit rate 0.86% among 310,000. High affinity choline transporter 1 (Homo sapiens), Q9GZV3. CHT-expressing cells, membrane potential dye, choline response; stronger effect = lower value. B-score at 10 µM;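 active = B-score over 3 SD under the library average, and starting fluorescence ratio not unusually high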;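 also: choline stimulus applied at its EC90 after an EC20 pre-addition; B-score computed on integrated fluorescence ratio after choline addition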
PKA-R1A act: activators of PKA-R1A holoenzyme, primary screen, biochemical, fluorescence polarization, Cy5-IP20, bovine R1A, mouse PKAc. PKA-R1A dissociation; scaled: DMSO 0%, 113 µM cGMP 100%. activation, % at 11.4 µM. hit rate 0.083% among 340,000;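 active = percent activation above the mean of all tested compounds plus 3 SD, cut at about 19% in these data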;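 also: higher means more PKAc released from R1A so a rise in polarization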
ANO1 activ: TMEM16A chloride channel activators or potentiators, primary screen, cell-based, HTS | Anoctamin-1 (Mus musculus), Q8BHY3 | AID 623877, 2012 | hit rate 0.3% among 340,000 | HEK293 TMEM16A/YFP-H148Q/I152L, iodide quench fluorescence; stronger effect = lower value | B-score at 10 µM;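 active = fluorescence-ratio B-score plate-corrected deviation score at least 3 library SD below zero, with starting fluorescence score within 5 deviations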;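 also: channel opened by trigger with iodide after compound preincubation; score built on the fluorescence ratio of max minus min over baseline; more negative score means more quench and so TMEM16A activation or potentiation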
TMEM16A reconf: TMEM16A chloride channel inhibitors, confirmation, cell-based, re-confirmation; shares compounds with TMEM16A inh; HEK293 TMEM16A/YFP-H148Q, iodide quench fluorescence; ionomycin added to raise cell calcium; inhibition, % at 10 µM; hit rate 39% among 2,300; AID 652189, 2013;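 active = mean duplicate percent inhibition, scaled so buffer wells are 0 and the reference blocker 100, over three buffer SD above buffer mean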
HEK293 Ca mobil: calcium mobilization in TMEM16A/YFP HEK293 cells, confirmation, counter-screen for TMEM16A inhibitor project | calcium response (% of ionomycin), % at 10 µM | shares compounds with TMEM16A inh | hit rate 2% among 2,300 | AID 652231, 2013 | Fluo4 calcium mobilization;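 active = duplicate-averaged calcium signal over 20% of the ionomycin maximum, relative to buffer baseline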;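 also: each well's signal is peak minus trough fluorescence divided by its pre-addition baseline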
Parental YFP cnt: iodide YFP quench changes in parental YFP-HEK293, counter-screen for TMEM16A inhibitor project, cell-based. shares compounds with TMEM16A inh. YFP ratio F(max-min)/F0 at 10 µM. 2,300 tested, under 10 active. ionomycin;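 active = yellow fluorescent protein signal ratio exceeding the buffer control mean by over 5 SD of those controls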;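 also: ratio is mean of duplicate wells from kinetic YFP trace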
ClC-1 rat inh: ClC-1 chloride channel inhibition, selectivity assay for TMEM16A inhibitor project, cell-based, voltage-dependent ClC-1 | ratio percent, % at 10 µM | AID 652236, 2013 | 2,300 tested, under 10 active | shares compounds with TMEM16A inh | CHO ClC-1-YFP, iodide influx fluorescence quench; iodide control reads 0, buffer control 100;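 active = duplicate-mean ratio percent above the mean of iodide-only control wells, which defines zero, plus 5 of their SD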;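 also: higher percent means stronger block of ClC-1 iodide influx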
A number is an active result; i = inactive; nt = no result given. A selection: hits, their analogues and other compounds. The true share with any hit is near 2.5%.

SMILES	CHT PAM	TMEM16A inh	PKA-R2B act	CHT block	PKA-R1A act	ANO1 activ	TMEM16A reconf	HEK293 Ca mobil	Parental YFP cnt	ClC-1 rat inh
CCOC(=O)C1CCCN(S(=O)(=O)c2ccc(S(=O)(=O)N(CC)CC)cc2)C1 (configuration not stated)	i	25	i	i	i	i	i	i	i	i
CCCC[n+]1c(-c2ccc(Cl)cc2Cl)csc1Nc1ccccc1	i	i	i	i	i	i	nt	nt	nt	nt
CCOc1ccccc1N1Cc2cc(C)c(C)cc2C1	i	i	i	i	i	i	nt	nt	nt	nt
Cc1onc(-c2c(Cl)cccc2Cl)c1C(=O)Nc1ccc2c(c1)OCCO2	i	100	i	i	i	i	i	i	i	i
COC(=O)C1=CN(Cc2ccccc2)C=C(C(=O)OC)C1c1cc(F)ccc1F	i	i	i	i	i	i	i	i	i	i
Cc1cc(C(=O)COC(=O)c2ccccc2O)c(C)n1CC1CCCO1 (configuration not stated)	nt	nt	i	nt	i	i	nt	nt	nt	nt
N#CC1=C2SCC(O)(c3ccccc3)N2C(=O)CC1c1ccccc1 (configuration not stated)	i	100	i	i	i	i	16%	i	i	i
Cc1cnc(C(=O)OCc2csc(CC(=O)Nc3ccccc3C)n2)cn1	i	i	i	i	i	i	nt	nt	nt	nt
Cc1cc(C)c(S(=O)(=O)NC2CC3CCC2C3)c(C)c1 (configuration not stated)	i	i	i	i	i	i	nt	nt	nt	nt
CC(C)(C)n1nnnc1C(c1ccc(C(F)(F)F)cc1)N(Cc1ccccc1)Cc1ccco1 (configuration not stated)	i	i	i	i	i	i	nt	nt	nt	nt
O=C(COC(=O)CCNS(=O)(=O)c1cccc(C(F)(F)F)c1)NC(=O)NC1CCCCC1	i	25	i	i	i	i	24%	i	i	i
CC(OC(=O)c1cc(Br)ccc1O)C(=O)Nc1ccc(S(=O)(=O)N2CCCC2)cc1 (configuration not stated)	i	100	i	i	i	i	62%	i	i	i
CCOC(=O)C1=C(CC)OC(N)=C(C#N)C1c1ccc(OC)c(OC)c1OC (configuration not stated)	i	i	i	i	i	i	nt	nt	nt	nt

Screening results deposited in PubChem BioAssay by several laboratories.
